A selection: hits, their analogues and other compounds. The true share with any hit is near 11%.
3T3 cytotox: NIH 3T3 cell cytotoxicity; actives 4.3% (n = 94,000); Potency, µM (top dose mostly 96.7 µM), without a hit: at the highest dose activity change, negative = cytotoxicity, actives largely listed as inhibitors; NIH 3T3 viability, CellTiter-Glo ATP luminescence, 48-72 h; note: % is set by controls: 0 for no effect and ±100 for the full control effect; nearly all actives have a fitted effect of over 55% in size
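Cytotoxicity is measured as loss of cellular ATP: NIH 3T3 cells (400/well) are exposed to compound for 48 or 72 hr at 37 °C, then CellTiter-Glo luminescence is imaged after 10 min at room temperature.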
HEK cytotox: kills HEK 293 cells; HEK 293 viability, ATP luminescence (CellTiter-Glo), 48-72 h; Potency, µM (doses to about 115 µM), inactives show at the highest dose activity change, negative = cytotoxicity, most hits filed as inhibitors; actives 6.6% (n = 94,000); AID 1345083; note: % is set by controls: 0 for no effect and ±100 for the full control effect; nearly all actives have a fitted effect of over 60% in size
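Read-out: CellTiter-Glo ATP luminescence. Cells: HEK 293, 250 cells/well. Exposure: 48 or 72 hr, 37 degree Celsius.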
hNpr1 antagonist: blocks ANP-stimulated signaling of human Npr1 receptor. P16066. Potency, µM (top dose mostly 46.3 µM), without a hit: at the highest dose activity change, negative = inhibition, most hits filed as inhibitors. HEK293 hNpr1 GloSensor cGMP, ANP-stimulated luminescence. actives 1.6% (n = 76,000); calls by dose curve; note: % is set by controls: 0 for no effect and ±100 for the full control effect; nearly all actives have a fitted effect of over 60% in size
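HEK293 cells stably expressing human Npr1 and cGMP GloSensor pGS-40F, loaded 2 h with 2% GloSensor reagent, given compound 30 min at room temperature. Luminescence read before and 20 min after 0.1 nM hNppA.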
Luciferase inh: inhibitors of firefly (Photinus pyralis) luciferase; P08659; purified P. pyralis luciferase, luminescence, biochemical; Potency, µM (doses to about 115 µM), actives largely listed as inhibitors; actives 2.5% (n = 76,000); AID 1347043; note: % is set by controls: 0 for no effect and ±100 for the full control effect; nearly all actives have a fitted effect of over 65% in size
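Inhibitors were tested against purified firefly luciferase in a biochemical, low-substrate format (both substrates at 10uM) and luminescence measured with a CCD imager.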
Npr1 antag conf: hNpr1 antagonism, confirmation assay; Potency, µM (doses to about 57.6 µM), inactives show at the top dose activity change, negative = inhibition, most hits filed as inhibitors; shares compounds with hNpr1 antagonist; actives 76% (n = 1,400); HEK293 hNpr1 cGMP GloSensor luminescence, ANP-stimulated; calls by dose curve; note: nearly all actives have a fitted effect of over 70% in size
NPR2 antag: antagonizes human Npr2, subtype selectivity check; shares compounds with hNpr1 antagonist; HEK293 hNpr2 GloSensor cGMP luminescence, CNP-stimulated; Potency, µM (top dose mostly 57.6 µM), for inactives: at the highest dose activity change, negative = inhibition, most hits filed as inhibitors; actives 67% (n = 1,400); AID 1347046; calls by dose curve; note: nearly all actives have a fitted effect of over 70% in size
FLuc counter: counter-screen for Npr1 antagonists: firefly luciferase inhibitors | actives 0.7% (n = 1,400) | purified FLuc enzyme, luminescence, Km substrate | shares compounds with hNpr1 antagonist | Potency, µM (titrated, usually from 57.6 µM), without a hit: top-dose activity change, negative = inhibition, hits mostly inhibitors; note: series mostly up to about 58 µM; 0% is about no effect
GloSensor ctrl: counter-screen for Npr1 antagonists: GloSensor control cell line. shares compounds with hNpr1 antagonist. HEK293 GloSensor cGMP, SNP-stimulated, luminescence. Potency, µM (titrated, usually from 57.6 µM), without a hit: top-dose activity change, negative = inhibition, actives largely listed as inhibitors. actives 69% (n = 1,400). AID 1347051; calls by dose curve; note: % is set by controls: 0 for no effect and ±100 for the full control effect; nearly all actives have a fitted effect of over 70% in size
The depositor's hits bear a star; i = inactive; ? = inconclusive; / = not tested or not shown; [ ] = another dose, or the depositor's remark. Unless noted, calls come from the whole dose curve; as a rule, active = well fitted curve in the direction sought with a large enough effect; inconclusive = small, poorly fitted or top-dose-only effect, or another doubt; inactive = no such curve, though single readings can be large; an effect the other way counts as inactive or inconclusive. Potency is the fitted concentration of half-maximal effect.

SMILES | 3T3 cytotox | HEK cytotox | hNpr1 antagonist | Luciferase inh | Npr1 antag conf | NPR2 antag | FLuc counter | GloSensor ctrl
COc1ccc(-c2ccc(C(=O)N3CCN([S+](=O)([O-])c4ccccc4)CC3)cc2)nn1 | -23% | ? | / | / | / | / | / | /
CC(C)=CCN1C[C@H](NC(=O)CCc2cccs2)C[C@H]1C(=O)NC(C)C | 1% | i | 4% | i | / | / | / | /
COc1ccc(OCc2cc(C(=O)NC(CO)C(C)C)no2)c2ccccc12 (stereo not given) | ? | ? | 10% | i | / | / | / | /
O=C1Nc2ccccc2CN(CC2CCCCC2)C12CCNC2 (stereo not given) | 22µM* | 89µM* | / | / | ? | 14µM* | 4% | -7%
COc1ncccc1-c1cc(C(=O)NCCN(C)C)c2c(c1)ncn2C | / | / | / | / | -13%[86.2 µM] | -2%[86.2 µM] | 6%[86.2 µM] | -1%[86.2 µM]
COc1ccc(NC(=O)c2ccc3c(c2)NC(C)(CNc2ccccc2)CO3)cn1 (stereo not given) | ? | 45µM* | 35µM* | i | 40µM* | ? | -27%[86.2 µM] | ?
Cc1nn(-c2ccccc2)c(Oc2ccccc2)c1CCC(=O)NCC1CCCO1 (stereo not given) | ? | ? | -13% | i | / | / | / | /
CC(c1cc2ccccc2[nH]1)N(C)C(=O)C1CCN(CC(N)=O)CC1 (stereo not given) | -6% | -4% | -1% | i | / | / | / | /
O=C1NC2(CCN(Cc3ccc(OC(F)(F)F)cc3)C2)OCc2ccccc21 (stereo not given) | -18% | 79µM* | ? | i | 22µM* | 22µM* | 2% | 17µM*
COc1ccc(N2CCN(C(=O)Nc3nc(C)ns3)CC2(C)C)cc1 | ? | 10µM* | 7.9µM* | i | 12µM* | 15µM* | 3% | 8.6µM*
Cc1nn2c(c1-c1cccnc1N1CCOCC1)N(C(=O)Cc1cccc(Cl)c1)CCC2 | ? | 4% | -21% | i | -27% | ? | 0% | 7%
COc1cc(F)cc(-c2cnc3[nH]cc(CC(=O)NCc4cccnc4)c3c2)c1 | ? | ? | 28µM* | i | 31µM* | 31µM* | ? | 31µM*
O=C(c1ccc2oc(-c3ccncc3Cl)nc2c1)N1CCOCC1 | -30%[138 µM] | -24%[172 µM] | / | / | / | / | / | /
COCCn1c(=O)c(C(=O)N2CCN(C(=O)c3cccc(Cl)c3)CC2)nc2cccnc21 | 2% | 3% | / | / | / | / | / | /
O=C1CCN(Cc2ccc(C(F)(F)F)cc2)CCCCCCN1 | ? | ? | -14% | i | / | / | / | /
O=C(Nc1ccc(F)cc1)C1CCCN(c2nc3ncccc3o2)C1 (stereo not given) | -21%[138 µM] | -14%[172 µM] | 0%[70.6 µM] | i | / | / | / | /
Cc1ccncc1C(=O)NCC(=O)N1CCCCCNC(=O)CC1c1ccccc1 (stereo not given) | 2% | -3% | 3% | i | / | / | / | /
COc1cccc(-c2noc(CC3CCN(C(=O)c4ccc(C)cc4C)CC3)n2)c1 | ? | 35µM* | 11µM* | i | 11µM* | 11µM* | 0% | 9.7µM*
O=C(COc1ccccc1)N1CCN(C(=O)c2nnn3c2COC(c2ccc(Cl)cc2)C3)CC1 (stereo not given) | ? | 25µM* | 11µM* | i | 22µM* | 22µM* | -1% | 19µM*
CCC[C@H]1CN(C(=O)c2ccccc2Cc2ccc(C)cc2)C[C@@H]1N | 89µM* | ? | -30% | i | ? | ? | -1% | -21%
COCc1nc(-c2ccc(OC3CN(S(=O)(=O)c4ccccc4C)C3)cc2)no1 | ? | 14µM* | 11µM* | i | 12µM* | 19µM* | 1% | 15µM*
CC(C)(C)c1ccc(C(=O)Nc2nc3c(s2)C[C@@H]2[C@](C)(CO)[C@H](O)CC[C@@]2(C)[C@@H]3CC(=O)NCc2ccco2)cc1 | ? | ? | -6% | ? | / | / | / | /
Cc1nn2c(c1-c1ccccc1Oc1ccccc1)N(Cc1ccc(C(=O)O)s1)CCC2 | 32µM* | 32µM* | ? | i | ? | ? | 1% | ?
COc1ccc(-c2cc(N3CCCN(C(=O)c4cccc(F)c4)CC3)n[nH]2)cc1 | -8% | ? | -1% | i | / | / | / | /
COc1ccc(CC(=O)Nc2ccc([C@@H](O)[C@H]3COCC(=O)N3Cc3ccc(C(F)(F)F)cc3)cc2)cc1 | ? | 32µM* | -25% | i | ? | -18% | -1% | -26%
SMILES | 3T3 cytotox | HEK cytotox | hNpr1 antagonist | Luciferase inh | Npr1 antag conf | NPR2 antag | FLuc counter | GloSensor ctrl
CC(C)C1=NOC2(CCN(Cc3ccc(C(F)(F)F)cc3)CC2)C1 | ? | ? | 11µM* | i | 25µM* | 31µM* | 1%[86.2 µM] | 20µM*
COc1ccc(C(=O)N2CCN(c3ccc4nnc(C5CC5)n4n3)CC2)cc1 | ? | -8% | / | / | / | / | / | /
COc1ccccc1NC(=O)N1CCC(N2C(=O)C3(CCCCC3)C2c2ccncc2)CC1 (stereo not given) | -14% | 0% | 9% | i | / | / | / | /
COc1ccc(C(CC(=O)NCCc2ccccc2)c2c[nH]c3ccccc23)cc1OC (stereo not given) | ? | ? | 0% | i | / | / | / | /
CN1CCc2c([nH]c3ccccc23)C12CCN(C(=O)c1cn(C)cn1)CC2 | -13% | -8% | 6% | i | / | / | / | /
Cc1ccc(-c2cc(N3CCCN(C(=O)c4cccn4C)CC3)n[nH]2)cc1C | ? | ? | 0% | i | / | / | / | /
Cc1nn(C(=O)CCC(=O)N2CCC(Cc3nncn3CC3CC3)CC2)c2ccccc12 | -23% | -14% | -12% | i | / | / | / | /
Cc1ccc(CNC(=O)N2CCC(Oc3ccc(-c4noc(C)n4)cc3)C2)cc1 (stereo not given) | ? | ? | 20µM* | i | ? | -28% | -17% | -18%
COc1ccc2ccc(OCc3nc(C(=O)N4CCCC(C(N)=O)C4)co3)cc2c1 (stereo not given) | ? | ? | 11µM* | i | 14µM* | 19µM* | -19% | 11µM*
COc1cc(CNC(C)C)ccc1OCC(O)CN1CCSCC1 (stereo not given) | 4% | -6% | 5% | i | / | / | / | /

Source: PubChem BioAssay
